Laboratory results reported in PubChem BioAssay (Tox21).
Inconclusive results are not listed. A call without a number means that no potency is given here. Some structures have more than one record in an assay (separate samples or runs), and their calls can disagree. Calls of active or inactive are those of the source. Calls come from the whole dose curve; as a rule, active = well fitted cell-killing curve with a large enough effect in the repeat runs; inconclusive = weak or mixed curves, or effect the other way; inactive = flat fitted curve, though single readings scatter.

experiment: Caspase-3/7 induction in HepG2 cells by small molecules, qHTS cell viability counter screen (AID 1346981); conditions: CellTiter-Fluor fluorescence, 17 h; series mostly up to 92.4 µM; activity change, negative = cytotoxicity: at the top concentration; note: nearly all actives have a fitted effect of over 30% in size
Description: U.S. Tox21 Program National Center for Advancing Translational Sciences [NCATS] NIH Chemical Genomics Center [NCGC] U.S. Environmental Protection Agency [EPA] National Institutes of Environmental Health Sciences [NIEHS] National Toxicology Program [NTP] U.S. Food and Drug Administration [FDA] Tox21 Assay Overview: Apoptosis is a process of programmed cell death and plays a central role in the development of multicellular organisms. It is a highly regulated process and induces cell death by activating caspases, which are the members of cysteine aspartic acid-specific protease (caspase) family. Caspases involved in apoptosis are classified by their mechanism of action as initiator caspases (caspase-2, -8, -9 and -10) and executioner caspases (caspase-3, -6, and -7). Inhibition of apoptosis results in number of cancers, autoimmune diseases, inflammatory diseases and viral infection. To identify small molecule compounds that induce apoptosis, a homogeneous, luminescent Caspase-Glo 3/7 assay was used. Wild type HepG2 cells were used to screen Tox21 libraries for identifying caspase-3/7 activity inducers. Also cytotoxicity of the compounds was tested in parallel by measuring the cell viability using CellTiter-Fluor assay system in the same wells.
Tox21 Assay Protocol Summary: HepG2 cells were dispensed at 2,000 per well in 5uL of culture medium into white solid bottom 1536-well plates (Corning Life Sciences, Corning, NY) using a Multidrop Combi (Thermo Scientific, Waltham, MA) dispenser. The assay plates were incubated at 37 C and 5% CO2 for 5hr, and then 23nL of compounds dissolved in DMSO and positive control were transferred using a Pintool station ([…], San Diego, CA). The assay plates were incubated at 37C and 5% CO2 for 17hr. For cytotoxicity read, after 16hr incubation at 37C, 1uL CellTiter-Fluor reagent (Promega Corporation, Madison, WI) was added to each well of the assay plates using Flying Reagent Dispenser (FRD, Aurora Discovery, San Diego, CA). After 1hr incubation at 37C and 5% CO2, the fluorescence signal was quantified using a ViewLux plate reader (PerkinElmer, Shelton, CT).
Potency is the fitted concentration of half-maximal effect.

Q: For CC(C)(Oc1ccc(Cl)cc1)C(=O)O, which Potency is on record?
A: inactive

Q: Which Potency does the source give for CC(=O)[C@@]1(O)CC[C@H]2[C@@H]3C[C@H](C)C4=CC(=O)C=C[C@]4(C)[C@@]3(F)[C@@H](O)C[C@@]21C here?
A: inactive

Q: For O=C1CCc2ccccc2O1, which Potency is on record?
A: inactive

Q: For Nc1cc(Cl)c(N)c(Cl)c1, which Potency is on record?
A: inactive

Q: With CCC/C=C/C=O as the molecule, how does the Potency read?
A: inactive

Q: For CC(=O)OC(C)C, which Potency is on record?
A: inactive

Q: With O=C(O)CCCCCCCCCCCC(=O)O as the molecule, how does the Potency read?
A: inactive

Q: Which Potency does the source give for c1ccc2ncccc2c1 here?
A: inactive

Q: With O=S1(=O)CCCO1 as the molecule, how does the Potency read?
A: inactive

Q: Which “activity change, negative = cytotoxicity” value does the source give for Nc1cc([N+](=O)[O-])ccc1C(=O)O here?
A: -4.19% (inactive)

Q: For O=C(O)COCCN1CCN(C(c2ccccc2)c2ccc(Cl)cc2)CC1 (stereo not given), which Potency is on record?
A: inactive

Q: For [Na+], which Potency is on record?
A: inactive

Q: For Cc1ccc(/C(=C\CN2CCCC2)c2ccccn2)cc1, which “activity change, negative = cytotoxicity” value is on record?
A: -5.43% [at 42.5 µM] (inactive)

Q: Which Potency does the source give for CN(Cc1cnc2nc(N)nc(N)c2n1)c1ccc(C(=O)N[C@@H](CCC(=O)O)C(=O)O)cc1 here?
A: inactive

Q: With O=C(O)CCCC(=O)O as the molecule, how does the Potency read?
A: inactive

Q: For CCCCCC=O, which Potency is on record?
A: inactive

Q: With CC(=O)O[C@]1(C(C)=O)CC[C@H]2[C@@H]3C=C(Cl)C4=CC(=O)CC[C@]4(C)[C@H]3CC[C@@]21C as the molecule, how does the Potency read?
A: 61 µM (active) and inactive

Q: Which “activity change, negative = cytotoxicity” value does the source give for CCC(=O)O[C@H]1[C@H](O[C@@H]2[C@@H](C)[C@H](O[C@H]3C[C@@](C)(OC)[C@@H](O)[C@H](C)O3)[C@@H](C)C(=O)O[C@H](CC)[C@@](C)(O)[C@H](O)[C@@H](C)C(=O)[C@H](C)C[C@@]2(C)O)O[C@H](C)C[C@@H]1N(C)C here?
A: -3.09% [at 42.5 µM] (inactive)

Q: With C=C1C[C@H]2[C@@H]3C=C(C)C4=CC(=O)CC[C@]4(C)[C@H]3CC[C@]2(C)[C@@]1(OC(C)=O)C(C)=O as the molecule, how does the Potency read?
A: inactive

Q: For CC1=CC(C)(C)Nc2ccccc21, which Potency is on record?
A: inactive

Q: With CC1(C)O[C@@H]2C[C@H]3[C@@H]4C[C@H](F)C5=CC(=O)C=C[C@]5(C)[C@@]4(F)[C@@H](O)C[C@]3(C)[C@]2(C(=O)CO)O1 as the molecule, how does the Potency read?
A: inactive

Q: With C[C@]12CC[C@@H]3c4ccc(O)cc4CC[C@H]3[C@@H]1CC[C@@H]2O as the molecule, how does the Potency read?
A: inactive

Q: What does the source list for O=[Se](O)O?
A: activity change, negative = cytotoxicity: 2.81% [at 19 µM] (inactive); Potency: 24.4 µM (active)

Q: Which Potency does the source give for CN1CCOCC1 here?
A: inactive

Q: Which Potency does the source give for c1ccc2c(c1)ccc1ncccc12 here?
A: inactive

Q: For CCCCCCCCCCCCCO, which “activity change, negative = cytotoxicity” value is on record?
A: 4.69% (inactive)

Q: With CC(C)[N+](C)(CCOC(=O)C1c2ccccc2Oc2ccccc21)C(C)C as the molecule, how does the Potency read?
A: inactive

Q: For CC(C)[C@@H]1CC[C@@H](C)CC1=O, which Potency is on record?
A: inactive

Q: With ClC/C=C/CCl as the molecule, how does the Potency read?
A: inactive

Q: With Cc1ccc(N)c([N+](=O)[O-])c1 as the molecule, how does the Potency read?
A: inactive

Q: Which Potency does the source give for c1ccc2c(c1)[nH]c1ccccc12 here?
A: inactive

Q: For C/C=C/C(=O)N(CC)c1ccccc1C, which Potency is on record?
A: inactive

Q: Which Potency does the source give for Cc1cccc(Nc2ccccc2C(=O)O)c1C here?
A: inactive

Q: Which Potency does the source give for O=C(O)c1ccc(O)cc1 here?
A: inactive

Q: With Brc1nc2ccccc2s1 as the molecule, how does the Potency read?
A: inactive

Q: For C1CN(SSN2CCOCC2)CCO1, which Potency is on record?
A: inactive

Q: Which Potency does the source give for COc1ccc2nc(N)sc2c1 here?
A: inactive

Q: For CC1(C)NC(=O)N(c2ccc([N+](=O)[O-])c(C(F)(F)F)c2)C1=O, which “activity change, negative = cytotoxicity” value is on record?
A: -0.561% [at 42.5 µM] (inactive)

Q: Which Potency does the source give for CCCCCCOCCOCCO here?
A: inactive
